The text below walks through data of PubChem BioAssay (Tox21).

Unmarked numbers belong to inactive results. Entries that show only a call come without a potency. Active and inactive are the calls of the source. Calls come from the whole dose curve.

Chain of Acetylcholinesterase (Homo sapiens) (P22303 whole entry, looked up): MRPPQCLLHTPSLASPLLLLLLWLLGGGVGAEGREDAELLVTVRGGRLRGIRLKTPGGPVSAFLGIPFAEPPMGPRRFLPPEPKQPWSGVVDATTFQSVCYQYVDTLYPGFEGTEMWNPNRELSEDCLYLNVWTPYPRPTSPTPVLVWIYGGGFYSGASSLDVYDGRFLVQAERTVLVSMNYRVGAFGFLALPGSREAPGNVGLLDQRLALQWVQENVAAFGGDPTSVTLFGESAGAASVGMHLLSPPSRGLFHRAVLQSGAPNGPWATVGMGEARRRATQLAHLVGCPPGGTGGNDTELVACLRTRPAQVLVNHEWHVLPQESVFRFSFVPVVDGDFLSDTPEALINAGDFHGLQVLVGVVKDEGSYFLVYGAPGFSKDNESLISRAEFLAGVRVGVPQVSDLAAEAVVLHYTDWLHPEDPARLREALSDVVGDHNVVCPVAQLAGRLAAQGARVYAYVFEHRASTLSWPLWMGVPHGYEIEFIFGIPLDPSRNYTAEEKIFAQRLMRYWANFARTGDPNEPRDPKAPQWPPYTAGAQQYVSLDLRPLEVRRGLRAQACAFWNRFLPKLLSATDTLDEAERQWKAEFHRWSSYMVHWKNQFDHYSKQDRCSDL

The target of the assay is Acetylcholinesterase (Homo sapiens) (UniProt P22303). Nature of the assay: Acetylcholinesterase (AChE) small molecule antagonists: enzyme-based qHTS assay with human liver microsomes (AID 1347399). Note: nearly all actives have a fitted effect of over 60% in size. The following applies: Potency: qHTS inhibition; outcome: qHTS inhibition; series mostly up to 115 µM. From the text:
National Center for Advancing Translational Sciences [NCATS]
Division of Preclinical Innovation [DPI]
U.S. Environmental Protection Agency [EPA]
National Institutes of Environmental Health Sciences [NIEHS]
National Toxicology Program [NTP]
U.S. Food and Drug Administration [FDA]
Acetylcholinesterase (AChE) is the primary cholinesterase in the body that hydrolyzes a key neurotransmitter, acetylcholine. Inhibition of AChE activity can lead to neurotoxicity. The known inhibitors include organophosphorous pesticides (OP), chemical warfare agents, drugs, and various phytochemicals. Some compounds like OP compounds may need metabolic activation to be active AChE inhibitors. The cytochrome P450 (CYP) superfamily in the human microsomes is responsible for the metabolism of various endogenous and exogenous compounds.
An enzyme-based assay with the recombinant human AChE, human liver microsomes and Amplite Colormetric acetylcholinesterase assay kit (AAT Bioquest, Sunnyvale, CA) was used to evaluate compounds in the Tox21 10K library that need metabolic activation for AChE inhibition. The assay uses 5, 5-dithiobis-(2-nitrobenzoic acid) (DTNB) to quantify the thiocholine produced from the hydrolysis of acetylthiocholine by AChE.
Tox21 Assay Protocol Summary:
For the enzyme-based AChE assay with microsomes addition, a mixture of human AChE (50 mU/mL) and human liver microsomes (0.25 mg/mL, final concentration) in 3 uL/well was dispensed into black, clear-bottom 1536-well plates using a Multidrop Combi dispenser (Thermo Scientific, MA). Then, 23 nL of compound or DMSO (vehicle control) was transferred into the assay plates by a Pintool Station (Wako Automation, CA). Following compound addition, 1 uL of NADPH (0.25 mg/mL, final concentration) was transferred to the assay plate by a Flying Reagent Dispenser (Beckman Coulter, CA). The plates were incubated for 30 min at 37 C and 5% CO2, followed by the addition of 4 uL of colorimetric detection cocktail solution (DTNB, acetylthiocholine) into each well using a Flying Reagent Dispenser (Beckman Coulter, CA) and then 10 min incubation at room temperature.
With `CCCCOC(=O)CC(CC(=O)OCCCC)(OC(C)=O)C(=O)OCCCC`, the Potency entry is “inactive”.
In the case of `C[C@@]12C(=O)OC(=O)[C@]1(C)C1CCC2O1`, the Potency entry was “inactive”.
For `O=C(c1cc(O)c(O)c(O)c1)c1ccc(O)c(O)c1O`, the Potency result was “inactive”.
On to `Cc1ccc(C=O)cc1C`, for which the Potency entry was “inactive”.
On to `Oc1ccccc1C=NCc1ccccc1`, for which the Potency result was “inactive”.
Consider `CCc1nccnc1CC`, for which the activity change, negative = inhibition is 0.443% [at 23.6 µM].
Regarding `CCCc1cc(C(N)=S)ccn1`, the Potency entry was “inactive”.
On the same count and under the same terms, for `Cc1ccc2ccc(Cl)cc2n1` the value was “inactive”.
Still for that read-out and setting: with `O=C1CCCC1` the entry was “inactive”; with `CC(C)(C)CC(C)(C)N`, “inactive”.
The same measure, in the same setting: for `O=C(O)C1=NN(c2ccc(S(=O)(=O)O)cc2)C(=O)C1` the value was “inactive”.
For `C=C(C)[C@@H]1CCC2=CC(=O)C[C@@H](C)[C@]2(C)C1`, the Potency entry is “inactive”.
Same read-out and setting: with `O=C(COc1ccc(Cl)cc1)N1CCN(Cc2ccc3c(c2)OCO3)CC1` the entry was “inactive”; with `CCCC1O[C@@H]2C[C@H]3[C@@H]4CCC5=CC(=O)C=C[C@]5(C)[C@H]4[C@@H](O)C[C@]3(C)[C@]2(C(=O)CO)O1` (stereo not given in full), “inactive”.
`CCCCNC(=S)NCCCC`: the Potency entry is “inactive”.
Still for that read-out and setting: with `C[C@]12CCC(=O)C=C1C=C[C@@H]1[C@@H]2CC[C@@]2(C)[C@H]1CC[C@@]21CCC(=O)O1` the entry was “inactive”.
As for `CC(C)(C#N)Nc1nc(Cl)nc(NC2CC2)n1`, the Potency result was “inactive”.
For `CC(C)COC(=O)/C=C/c1ccccc1`, the Potency entry is “inactive”.
Consider `CC1=NN(c2cc(S(=O)(=O)O)ccc2Cl)C(=O)C1N=Nc1ccccc1` (stereo not given), for which the Potency entry is “inactive”.
For the molecule `NC(N)=NCCN1CCCCCCC1`, the activity change, negative = inhibition was -0.084% [at 0.435 µM].
With `C/C(=C(/OCCOc1ccc(Cl)cc1)c1ccc(Cl)cc1Cl)n1ccnc1`, the Potency entry is “inactive”.
As for `CNC(=S)N(C)C`, the Potency entry is “inactive”.
`CCN(CC)S(=O)(=O)c1ccc(C(=O)O)cc1`: the Potency entry was “inactive”.
The same measure, in the same setting: with `O=C(O)CCS` the entry was “inactive”.
Same read-out and setting: with `CC(C)c1ccc2c(C(C)C)cc(C(C)C)c(S(=O)(=O)O)c2c1` the entry was “inactive”; with `CC(=O)NCCCS(=O)(=O)O`, “inactive”; with `CC1(C)OC[C@@H]2O[C@@]3(C(=O)O)OC(C)(C)O[C@H]3[C@@H]2O1`, “inactive”.
The same measure, in the same setting: for `COc1ccc(OC)cc1` the value was “inactive”; for `CCCCCCCC/C=C\CCCCCCCCOCCO`, “inactive”.
For `CC(C)CCCC(C)N` (stereo not given), the Potency result is “inactive”.
Still for that read-out and setting: with `CCCCCCCCCCCCCCCCCC(=O)OCC(O)CO` (stereo not given) the entry was “inactive”.
The same measure, in the same setting: with `CCCCCCC(CCCCCCCCCCC(=O)OCC(COC(C)=O)OC(C)=O)OC(C)=O` (stereo not given) the entry was “inactive”; with `CCCCC(=O)O`, “inactive”; with `C1COC(NC(C2CC2)C2CC2)=N1`, “inactive”.
Still for that read-out and setting: with `COc1cc(NS(=O)(=O)c2ccc(N)cc2)nc(OC)n1` the entry was “inactive”; with `CC/C=C\CCO`, “inactive”.
As to `c1ccc2cc3ccccc3cc2c1`, the Potency result is “inactive”.
The same measure, in the same setting: with `O=C(Cl)c1ccccc1[N+](=O)[O-]` the entry was “inactive”; with `CC(C)OC=O`, “inactive”; with `CC1=C(O)C(=O)CO1`, “inactive”.
